Measurements: PubChem BioAssay AID1835 (Johns Hopkins Ion Channel Center, 2009)
The whole screen tested about 2,400 compounds, of which about 750 (31%) were called active. The list shows a part of the results. A number with no mark means an inactive call.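 The calls were made as follows: active = median signal gain over dofetilide-blocked control wells reaching their mean plus 3 SD, so readout 1 at least 0; inactive = the rest.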

The compounds below were run against Voltage-gated inwardly rectifying potassium channel KCNH2 (Homo sapiens) (UniProt Q12809) (assay: hERG protection against dofetilide inhibition, confirmation, cell-based, thallium flux, duplicate retest, dofetilide IC70 (AID 1835)). Details: hERG cell line, FluxOR thallium flux, dofetilide-blocked; at 10 µM; active compounds read high.
Voltage-gated inwardly rectifying potassium channel KCNH2 (Homo sapiens), sequence (Q12809 whole entry, looked up): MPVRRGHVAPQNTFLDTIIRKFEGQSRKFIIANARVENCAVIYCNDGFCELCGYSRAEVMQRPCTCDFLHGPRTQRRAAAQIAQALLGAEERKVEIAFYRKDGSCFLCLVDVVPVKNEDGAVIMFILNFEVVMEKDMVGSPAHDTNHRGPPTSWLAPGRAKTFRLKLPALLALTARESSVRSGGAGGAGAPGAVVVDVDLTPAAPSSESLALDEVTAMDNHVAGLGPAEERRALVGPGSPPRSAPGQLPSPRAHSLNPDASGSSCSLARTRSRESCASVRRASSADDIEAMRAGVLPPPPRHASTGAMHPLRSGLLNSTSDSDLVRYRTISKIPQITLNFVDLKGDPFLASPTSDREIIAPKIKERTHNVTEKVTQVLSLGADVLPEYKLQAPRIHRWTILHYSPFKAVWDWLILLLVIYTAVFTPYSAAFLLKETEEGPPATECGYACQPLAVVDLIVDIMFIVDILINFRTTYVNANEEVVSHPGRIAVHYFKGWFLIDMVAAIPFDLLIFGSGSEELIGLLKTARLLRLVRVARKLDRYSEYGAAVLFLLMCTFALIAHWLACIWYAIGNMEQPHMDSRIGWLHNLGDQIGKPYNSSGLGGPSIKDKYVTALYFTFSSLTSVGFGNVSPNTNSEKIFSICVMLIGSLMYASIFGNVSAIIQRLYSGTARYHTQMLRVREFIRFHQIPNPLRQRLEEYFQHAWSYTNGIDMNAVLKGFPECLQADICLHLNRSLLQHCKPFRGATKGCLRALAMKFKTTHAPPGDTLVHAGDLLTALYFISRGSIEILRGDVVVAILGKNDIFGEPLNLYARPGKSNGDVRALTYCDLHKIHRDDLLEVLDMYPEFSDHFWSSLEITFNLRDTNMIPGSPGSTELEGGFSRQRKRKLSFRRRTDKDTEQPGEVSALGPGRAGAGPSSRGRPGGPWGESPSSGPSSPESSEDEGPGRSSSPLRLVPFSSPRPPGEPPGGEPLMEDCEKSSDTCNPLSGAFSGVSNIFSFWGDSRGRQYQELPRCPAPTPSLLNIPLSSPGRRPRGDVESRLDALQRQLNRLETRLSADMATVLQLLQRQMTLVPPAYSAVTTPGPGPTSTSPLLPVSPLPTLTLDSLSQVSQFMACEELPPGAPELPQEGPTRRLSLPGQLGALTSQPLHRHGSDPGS

SMILES	activity increase over dofetilide control, less the hit threshold
CC1CCN(c2ccccc2NC(=S)NC(=O)c2ccco2)CC1	-6%
CC(C)(C)c1csc(NC(=O)C2=COCCO2)n1	-17%
Cc1ccc(NC(=O)c2ccc3c(c2)CCN3S(C)(=O)=O)c(C)c1	-17%
COc1ccc(-c2csc(NC(=S)NC(=O)c3ccco3)n2)cc1Br	-17%
S=c1[nH]nc(-c2ccccc2)n1/N=C/c1ccc(-c2ccccc2Cl)o1	-4%
CCOC(=O)c1n[nH]n2c1nc(=S)c1ccccc12	46% (active)
CCOC(=O)N/N=C\c1ccc(-c2cc(Cl)ccc2Cl)o1	-2%
COC(=O)CNC(=S)NC(=O)c1ccc(C(C)(C)C)cc1	-8%
O=C1CC(c2ccco2)CC2=C1C1c3ccccc3C(=O)N1c1ccccc1N2 (stereo unspecified)	-3%
Cc1ccc(C(C)NC(=S)NC2CCCCC2)cc1C (stereo unspecified)	-6%
CCOC(=O)c1sc2ncnc(NCc3ccco3)c2c1C	34% (active)
Cc1ccccc1NC(=O)CSc1ccsc1[N+](=O)[O-]	-6%
COc1ccc(OC)c(NC(=O)C(=S)NC2CCCCC2)c1	-2%
Cc1ccc(NC(=O)CN2C(=O)N/C(=C/c3ccccc3OCc3cccc(C(=O)O)c3)C2=O)cc1	-16%
O=C1NC2(CCCCCC2)C(=O)N1Cc1ccccc1	-2%
CCCNC(=O)N(C)c1nncnc1C(=O)NC	-7%
O=C(COC(=O)c1cc(S(=O)(=O)NCc2ccccc2)ccc1O)NCc1ccccc1	-7%
Fc1ccc(NC(=S)Nc2nccs2)cc1	0%
CC(Oc1ccc(Br)cc1Br)C(=O)Nc1cccnc1 (stereo unspecified)	9% (active)
CN1C(=O)CSc2ccc(NC(=O)N3CCc4ccccc43)cc21	-10%
Cc1nnc(NC(=O)C2CCCN(S(=O)(=O)c3ccccc3C(F)(F)F)C2)s1 (stereo unspecified)	4% (active)
CSc1ccccc1NC(=S)NCc1ccc(Cl)cc1	-15%
O=c1c2ccccc2nc(-c2cccc(Cl)c2)n1O	39% (active)
CCOc1ccccc1Nc1nc(-c2sc(C)nc2C)cs1	-9%

SMILES	activity increase over dofetilide control, less the hit threshold
Cc1ccc(NC(=O)C(=O)NNC(=O)c2ccccc2C)cc1Cl	54% (active)
CCOC(=O)c1sc(NN=C(C(=O)OC)C(=O)OC)c(C(=O)OCC)c1C	19% (active)
Nc1ccc(C(=O)OCC(=O)N2CCN(C(=O)c3ccco3)CC2)cc1[N+](=O)[O-]	-16%
CCCN1CCN(CCCNC(=O)Cn2nc(C)n3c(cc4cc(OC)ccc43)c2=O)CC1	-13%
COc1ccccc1NC(=O)C1CCCN1C(=O)NCc1ccccc1 (stereo unspecified)	-21%
CCCCc1cc(=O)oc2c(C)c(OCC(=O)NCc3ccccn3)ccc12	-9%
CN(Cc1ccccc1)C1CCN(Cc2ccccc2[N+](=O)[O-])CC1	-16%
Cc1cc(C)cc(-n2nnc(C(=O)NCc3ccc4c(c3)OCO4)c2N)c1	-19%
O=C(NC(=S)N1CCN(c2ccc(Cl)cc2[N+](=O)[O-])CC1)c1cccs1	12% (active)
C=CCn1c(=S)[nH]c2nc3c(cc2c1=O)CCCC3	-9%
CC(C)CN1C(=O)/C(=C/c2cccs2)NC1=S	85% (active)
Cc1ccc(-n2nc3ccc(N)cc3n2)c(C)c1	-28%
Cc1noc(C)c1CSc1ncnc2sc3c(c12)CCCCC3	4% (active)
COc1ccc(N2CCN(C(=O)c3ccc(-c4ccccc4)cc3)CC2)cc1	-18%
O=c1ccc(N=Nc2ccccc2)ccc1O	68% (active)
O=C(C1CCN(S(=O)(=O)c2cc(Cl)ccc2Cl)CC1)N1CCOCC1	-16%
Cc1ccc(C(=O)Nc2nc3ccccc3c(=O)s2)cc1	53% (active)
O=C(O)Cc1sc(-c2ccc(Cl)cc2)nc1-c1ccccc1	-10%
O=C(NC(=S)Nc1cccc(Cl)c1N1CCCCC1)c1ccco1	52% (active)
CC(C)OC(=O)CSc1nnc(C2CCCCC2)n1N	-15%
CC(NC(=O)c1ccc(F)cc1)c1ccc2c(c1)CCCC2 (stereo unspecified)	-12%
C/C(=N\Nc1nc2ccccc2s1)c1ccc(Br)s1	-11%
O=C(CN1CCN(c2ccc(Cl)cc2)CC1)Nc1ccc(F)cc1	-15%
CNC(=O)CSc1nnc(-c2ccco2)n1-c1ccc(C)cc1	-10%

SMILES	activity increase over dofetilide control, less the hit threshold
CCCCOc1ccc(CC(=O)NCC(=O)O)cc1	-17%
Cc1nc2ccccc2n1-c1ccccc1	3% (active)
CCN(CC)c1ccc(/C=c2\sc3nnc(-c4ccccc4Cl)n3c2=O)cc1	-11%
O=C(NC(=S)N1CCCc2ccccc21)c1ccc([N+](=O)[O-])cc1	11% (active)
CC(=O)Oc1c(-c2ccc(Br)o2)oc2ccccc2c1=O	66% (active)
CNC(=S)Nc1sc2c(c1C(=O)OC)CCC2	17% (active)
CCOC(=O)Cc1nc2ccccc2o1	5% (active)
O=C(NNC(=S)NC(=O)c1sc2ccccc2c1Cl)c1ccc(Cl)cc1	70% (active)
Fc1cccc2sc(Nc3nc4c(F)cccc4s3)nc12	22% (active)
COc1ccc(C(=O)NC(=S)N(Cc2ccccc2)Cc2ccccc2)cc1	43% (active)
Cc1ccc(C(=O)NNC(=S)NC(=O)c2ccccc2)cc1	-40%
Cc1nnc2c(SC(C)C)nc3ccccc3n12	-19%
S=c1[nH]cc(Cc2ccccc2)s1	-5%
N=C1SCC(=O)N1c1ncc(Cc2ccccc2Cl)s1	-9%
Cc1cc(C)c2nc(NC(=O)C3CCCO3)sc2c1 (stereo unspecified)	-8%
O=C(Nc1nnc(-c2ccc3c(c2)CCCC3)o1)c1ccc(Cl)cc1Cl	9% (active)
CCCn1c(SC(C)C(=O)N2CCOCC2)nc2ccc(Br)cc2c1=O (stereo unspecified)	-11%
CCOC(=O)c1c(NS(C)(=O)=O)sc2c1CCC(C)C2 (stereo unspecified)	21% (active)
CCOc1ccc(S(=O)(=O)N2CCN(Cc3ccc4c(c3)OCO4)CC2)cc1C	-31%
COc1ccccc1CC(=O)Nc1ccc(OC)c(OC)c1	-8%
O=C(NC(=S)N1CCN(c2nc(-c3ccccc3)cs2)CC1)c1cncc(Br)c1	12% (active)
Clc1ccc(Nc2nc3cccnc3s2)cc1	-18%
COc1ccccc1NC(=O)Cc1nnc(SCC(=O)Nc2nccs2)n1C	-10%
